High-throughput results as filed in PubChem.
Lassa entry: Lassa virus entry inhibition. Potency, µM (series often up to 49.2 µM), actives largely listed as inhibitors. Lassa virus pseudotyped entry inhibition, cell-based qHTS. AID 720533. actives 4.1% (n = 18,000)
Marburg entry: Marburg virus entry inhibition | Marburg virus pseudotype entry/binding inhibition, cell-based | Potency, µM (doses to about 49.2 µM), hits mostly inhibitors | actives 6.5% (n = 18,000)
Numbers stand for hits; n = inactive; u = inconclusive; x = no result given; + = active, no number; ! = repeats disagree; [ ] = remark or other dose. Sampled rows, rich in hits. Any-hit rate of the full collection: about 8%. Calls follow the shape of the full dose curve; tested in HEK293 cells.

SMILES | Lassa entry | Marburg entry
FC(F)(F)c1cccc(Nc2nccc(-c3cnn4nc(-c5ccccc5)ccc34)n2)c1 | x | 20µM
COCOCCn1cc(CN2CCS(=O)(=O)N(Cc3ccc(-c4ccccc4)cc3)C(C)C2=O)nn1 (stereo not given) | n | n
C=CCCN1C(=O)NC(c2ccccc2)C(C(C)=O)=C1C (stereo not given) | n[8.59 µM] | n[8.59 µM]
c1ccc2sc(N3CCN(Cc4ccc5c(c4)OCO5)CC3)nc2c1 | n | n
COc1cc2c(C=O)c3c4c(cc(OC)c(OC)c4c2cc1OC)CCN3C | 16µM | u
C=C(CCN1C=C(C(C)=O)C(c2ccccc2)NC1=O)c1ccccc1 (stereo not given) | n[8.59 µM] | u
CCCCCCCCCCC[C@@H]1C[C@H]2C=CCO[P@@](=O)(O1)O2 | x | n
COC(=O)C1(C(=O)OC)C/C=C\Cc2ccccc2[C@@H]1C[N+](=O)[O-] | 0.251µM! | n
Cc1ccc(C)c(CN2CCc3nnc(CNC(=O)c4cc(C)oc4C)n3CC2)c1 | n | +
COC(=O)[C@@]1(C=C2c3ccc(OC)cc3[C@@H](OC)[C@@H]2C)[C@@H]2C=CC[C@@H]21 | n[8.59 µM] | n[8.59 µM]
C#CCCCON=C1C[C@@H](O)[C@H](O)[C@H]2[C@@H]3C(=O)N(Cc4ccccc4)C(=O)[C@@H]3CC[C@H]12 | n[8.59 µM] | n[8.59 µM]
C=CCOC(=O)N[C@@H](c1coc2ccccc2c1=O)[C@@H](C)C=CCC(=O)OC | n[8.59 µM] | n[8.59 µM]
O=C(NCc1ccccc1)c1ccc(-c2ccccc2C(F)(F)F)o1 | 11.2µM | n
CCOc1ccc2c(-c3ccnc(Nc4cc(OC)cc(C(F)(F)F)c4)n3)cnn2n1 | x | 6.3µM
Cc1c(N)nc([C@H](CC(N)=O)NC[C@H](N)C(N)=O)nc1C(=O)N[C@H](C(=O)N[C@H](C)[C@@H](O)[C@H](C)C(=O)N[C@H](C(=O)NCCc1nc(-c2nc(C(=O)NCCCCN=C(N)N)cs2)cs1)[C@@H](C)O)[C@@H](O[C@@H]1O[C@@H](CO)[C@@H](O)[C@H](O)[C@@H]1O[C@H]1O[C@H](CO)[C@@H](O)[C@H](OC(N)=O)[C@@H]1O)c1cnc[nH]1 | 3.2µM | 4µM
O[C@@H](c1cc(C(F)(F)F)nc2c(C(F)(F)F)cccc12)[C@H]1CCCCN1 | 28µM | 10µM
CC(=O)NC1C(OC2OC(CC(O)C3OC([N+]4=CCC(=O)NC4=O)C(O)C3O)C(O)C(O)C2NC(=O)/C=C/CCCCCCCCC(C)C)OC(CO)C(O)C1O (stereo not given) | n | u
COC(=O)C1=C(C(=O)OC)[C@@H]2N(C)c3ccccc3[C@@]23CCC(=O)N(Cc2cc(OC)c(OC)c(OC)c2)C3=N1 | n[8.59 µM] | n[8.59 µM]
C=CCN1[C@@H](CC(C)C)COc2c(Cl)cccc2S1(=O)=O | n | n
COC1=CC2C(=O)C(C1=O)[C@H](c1ccccc1)[C@H]2C (stereo not given in full) | n[8.59 µM] | n[8.59 µM]
CCn1c(-c2nonc2N)nc2cnc(Oc3cccc(NC(=O)c4ccc(N(C)C)cc4)c3)cc21 | n | n
O=C(NCc1nnc2n1CCN(Cc1cc(F)cc(F)c1)CC2)c1cccc(F)c1 | u | 5.01µM
CC=COC(=O)N[C@@H](c1ccccc1)[C@]1(C(=O)OCC)CCCC1=O | n[8.59 µM] | n[8.59 µM]
CCCCC#C[C@@H]1C=C[C@H](Oc2ccc(C(=O)OC)cc2)[C@@H](COC(=O)OCC)O1 | n[8.59 µM] | n[8.59 µM]
CN(C)c1ccc(-c2nc(N(C)C)c3ccccc3n2)cc1 | n | 11.2µM
SMILES | Lassa entry | Marburg entry
CCOC(=O)CN1C(=O)[C@@]2(CC(C)=C[C@@H](COCc3ccccc3)O2)c2ccccc21 | x | n[8.59 µM]
CCOC(=O)NN=C1C[C@@H](O)[C@@H](O)[C@@H]2[C@H]3C(=O)N(Cc4ccccc4)C(=O)[C@@H]3CC[C@@H]12 | n[8.59 µM] | n[8.59 µM]
CC(=O)OC[C@H]1O[C@@H](ON=C(C)CCN2CCCCc3nc(C)c(C)cc32)[C@H](OC(C)=O)[C@@H](OC(C)=O)[C@H]1OC(C)=O | n[8.59 µM] | n[8.59 µM]
C#C[C@@H]1C=C[C@H](Oc2ccc(OC)cc2)[C@H](CO)O1 | n[8.59 µM] | n[8.59 µM]
CCN(CC)C(C)CN1c2ccccc2Sc2ccccc21 (stereo not given) | 14.1µM | 1.58µM
Nc1ccc2cc3ccc(N)cc3nc2c1 | 25.1µM | 10µM
C=C1C(=O)OC2C1CC/C(C)=C/CCC1(C)OC21 (stereo not given) | 11µM | u
CCN(CCNC(=O)[C@H]1C=C(OC)C(=O)C[C@H](c2ccccc2)[C@@H]1C)C(C)=O | n[8.59 µM] | n[8.59 µM]
COc1cccc([C@H]2Oc3ccc(OC)cc3C(=NOC[C@@H](O)COCc3ccco3)[C@H]2O)c1 | n[8.59 µM] | u
COc1ccc2[nH]c(-c3cccc(F)c3)cc(=O)c2c1 | n | u
Cc1cc(/C=C/c2ccc3cc(N(C)C)ccc3[n+]2C)c(C)n1-c1ccccc1 | 10µM | u
CC(O)c1cccc(-c2ccc(CN3C[C@]4(CO)OC(CO)C[C@H]4[S+]3(=O)[O-])cc2)c1 (stereo not given in full) | n | n
CCCCCCCCCCCCCCCC(=O)OC[C@H](O)[C@H]1OC(=O)C(O)=C1O | n | n
CC[N+](CC)(CC)CCOc1cccc(OCC[N+](CC)(CC)CC)c1OCC[N+](CC)(CC)CC | n | n
CCOC(=O)CCN1C(=O)[C@@H]2[C@H]3[C@H](O)[C@H](O)CC(=NNC(=O)OCc4ccccc4)[C@@H]3CC[C@H]2C1=O | x | n[8.59 µM]
CN1C2CCC1CC(OC(c1ccc(F)cc1)c1ccc(F)cc1)C2 (stereo not given) | u | 5.6µM
